A selection: hits, their analogues and other compounds. The true share with any hit is near 5.7%.
hcDAF12 agonist: H. contortus DAF-12 nuclear receptor activators, primary screen, cell-based, luminescence, HEK293, lit1-tk-luc reporter; activation, % at 6.8 µM; AID 652067, 2013; actives 1.4% (n = 370,000); HEK293 hcDAF-12 lit1-tk-luc reporter; 0% DMSO, 100% Δ7-dafachronic acid;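 active = activation above the mean of all tested compounds plus 3 SD, cut at about 5.5% in these data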;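 note: 100% = response to 3 µM Δ7-dafachronic acid high control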
AHR activator: AHR activators, primary screen, cell-based, luminescence, luciferase reporter, human; Aryl hydrocarbon receptor (Homo sapiens), P35869; activation, % at 5 µM; actives 2.5% (n = 320,000); AID 2796, 2010; AHR-responsive luciferase reporter cells; in the data active = activation above about 47%;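 note: 0% = vehicle wells and 100% = reference agonist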
DAX1 inh-1: DAX1 (NR0B1) inhibitors, primary screen, cell-based, HEK293, Gal4-DAX1, luciferase luminescence. actives 0.99% (n = 340,000). inhibition, % at 6.75 µM. AID 504766, 2011. Nuclear receptor subfamily 0 group B member 1 (Homo sapiens), P51843. HEK293 Gal4-DAX1 luciferase reporter;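 active = inhibition above the mean over all tested compounds plus 3 SD, cut at about 4.2% in these data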;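 note: 0% = DAX1-transfected cells with DMSO and 100% = empty-vector control cells with DMSO; inhibition shows as a rise in luminescence from relieved DAX1 repression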
Target sequence (P51843 207-470 limits assumed): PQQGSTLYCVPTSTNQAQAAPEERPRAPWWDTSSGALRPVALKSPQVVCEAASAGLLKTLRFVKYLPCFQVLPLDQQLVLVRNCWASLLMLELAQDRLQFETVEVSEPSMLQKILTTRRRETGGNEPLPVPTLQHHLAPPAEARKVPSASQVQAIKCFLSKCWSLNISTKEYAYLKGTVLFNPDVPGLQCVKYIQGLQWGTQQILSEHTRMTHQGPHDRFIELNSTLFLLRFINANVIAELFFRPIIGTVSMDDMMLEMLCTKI
DAX1 inh-2: DAX1 (NR0B1) inhibitors on StAR promoter, primary screen, cell-based, luminescence, SF-1 (NR5A1), full-length DAX-1 | HEK293T StAR-luciferase reporter, SF-1/DAX-1 repression relief | inhibition, % at 6.8 µM | actives 1.1% (n = 370,000);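 active = inhibition above the mean over all tested compounds plus 3 SD, cut at about 3.6% in these data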;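 note: 0% = DAX-1 cells with DMSO and 100% = cells lacking DAX-1 with DMSO; higher inhibition means more luminescence from relief of DAX-1 repression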
hgDAF12 agonist: H. glycines DAF-12 receptor agonists, primary screen, cell-based, luminescence, HEK293, GAL4 fusion, UAS-luciferase. Nuclear hormone receptor DAF-12 (Heterodera glycines), GAL4 fusion. HEK293 GAL4-hgDAF12 UAS-luciferase reporter, agonist luminescence; normalized to butyrate control. activation, % at 6.8 µM. actives 1.8% (n = 370,000). AID 687014, 2013;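 active = activation above a cutoff set at the mean of all screened compounds plus 3 SD, cut at about 10% in these data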;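 note: 0% = DMSO wells and 100% = sodium butyrate wells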
ssDAF12 agonist: S. stercoralis DAF-12 nuclear receptor activators, primary screen, cell-based, luminescence, HEK293, GRIP1 co-expression, lit1-tk-luc; HEK293 ssDAF-12/GRIP1 lit1-tk-luc reporter; % of 3 µM dafachronic acid response; activation, % at 6.8 µM; actives 1% (n = 370,000); AID 652126, 2013;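 active = activation above the mean over all tested compounds plus 3 SD, cut at about 0.9% in these data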;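 note: 0% = DMSO-only wells and 100% = 3 µM delta7-dafachronic acid wells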
* marks the source's active call; other numbers are inactive results; . = no result given.

SMILES	hcDAF12 agonist	AHR activator	DAX1 inh-1	DAX1 inh-2	hgDAF12 agonist	ssDAF12 agonist
CCOc1ccccc1N=NC1C(=O)N(C(N)=S)N=C1C (configuration not stated)	2	65*	-1	0	-1	-1
COC(=O)c1c(NC(=O)C2=COCCO2)sc(C)c1C	0	8	-1	-3	1	0
O=S(=O)(Nc1ccc(O)c2ccccc12)c1cccs1	6.7*	47	-2	-1	-2	1
Cc1cccc(NC(=O)C2CCCN(S(=O)(=O)c3c(C)nn(C)c3C)C2)c1 (configuration not stated)	0	4	0	0	6	-2
CC(C)(C)C(=O)O/N=C(\N)c1ccc(Oc2cc(Cl)cc(Cl)c2)c([N+](=O)[O-])c1	-1	-1	1	0	1	-1
COc1ccc(-c2csc(N3C(=O)C4C5c6ccccc6C(c6ccccc65)[C@@H]4C3=O)n2)cc1 (some centres not stated)	-1	0	2	0	-1	-2
Cc1cc(C)nc(N/N=C/c2c[nH]c3ccccc23)n1	5	24	1	0	0	1
CCOc1ccc(NC(=O)N2CCC(NC(=O)c3ccco3)CC2)cc1	-1	3	0	0	0	-1
CCn1c(=O)cc(OCC(=O)NCCC(C)C)c2ccccc21	0	5	1	0	-2	0.9*
CCCC(=O)Nc1ccc(NC(=O)c2ccccc2OC)cn1	0	-6	-1	1	-1	-1
CCOc1ccc(CCNC(=O)CN2C(=O)c3cccnc3Oc3ccc(Cl)cc32)cc1	-3	2	-1	-3	-4	-2
C/C(=N\NC(=O)c1cccc(O)c1)c1cccc(NC(=O)c2ccc(F)cc2)c1	0	6	2	4.3*	6	1
Cc1ccc(NC(=O)/C(C#N)=C(\N)C(Cl)(Cl)Cl)nc1	.	45	8.1*	.	.	.
Cc1ccc(NC(=O)CNC(=O)c2ccc(Oc3ccccc3)cc2)nc1	-1	4	1	0	1	-1
C#CCOCCOCCOCCNc1nc(N2CCN(C(=O)CCCCCCCCCCNC(=O)[C@H]([C@@H](C)CC)n3cc(CCCCN=C(N)N)nn3)CC2)nc(N2CCN(C(=O)CCCCCCCCCCNC(=O)[C@@H]([C@H](C)O)n3cc(C)nn3)CC2)n1	.	-1	1	.	.	.
COC(=O)c1ccccc1N/C=C/C(=O)c1ccc(Br)cc1	0	6	1	1	9	-1
NC(N)=Nc1nc(-c2ccccc2)c2ccccc2n1	-1	68*	0	-1	4	-2
Cn1cc(Cl)c(-c2nc3ccccc3[nH]2)n1	4	1	1	1	12*	0
Cc1ccc2c(CSc3nnc(C4CC4)n3N)cc(=O)oc2c1C	1	6	4	0	0	-1
O=C(NCC(=O)N1CCCCCCC1)c1ccc(Cl)cc1	3	3	2	0	12*	-1
CC(C)(C)NC(=O)Cn1nnc(-c2ccccc2NC(=O)c2cnccn2)n1	0	2	-1	0	-2	-1
COc1ccc(NC(=O)OC(C)C)cc1	4	6	1	2	11*	0
C[C@H]1CN(S(=O)(=O)c2ccc3c(c2)OCCO3)CCN1S(=O)(=O)c1c(F)cccc1F	-1	-1	0	0	-2	-2
O=C(NCc1ccccc1)C1=C[C@H](C2CCCCC2)C[C@H](OCc2ccc(CO)cc2)O1	0	1	1	-1	-1	-2
Cc1cc(C)cc(Nc2nc3ccccc3c(=O)[nH]2)c1	1	77*	3	0	6	-1
SMILES	hcDAF12 agonist	AHR activator	DAX1 inh-1	DAX1 inh-2	hgDAF12 agonist	ssDAF12 agonist
S=c1nc(-c2ccccc2)oc2c1CCCC2	4	12	2	2	3	0
O=C1NC(=O)C(=Cc2ccc(Cl)c(Cl)c2)S1	2	.	2	0	4	-1
CCOc1ccccc1Nc1ncnc2ccc(Br)cc12	1	76*	0	-1	3	-1
Cc1cccc(Nc2nc(-c3ccc4c(c3)OCCO4)cs2)c1	5.8*	7	3	2	13*	0
O=C(NCC(=O)N1CCN(C(=O)c2ccco2)CC1)c1ccccc1	-1	3	0	2	0	1.0*
O=C(NCCO)C(c1ccccc1)c1ccccc1	-1	1	1	0	0	-1
CC1CN=C2C(C(=O)Nc3ccccc3)=C(O)CC(c3ccccc3)N21 (configuration not stated)	0	5	-1	0	-2	-1
O=c1oc2ccccc2n1Cn1c(=O)oc2ccccc21	-2	4	2	1	-2	-1
CC(=O)c1ccc(-c2ccc(C(=O)N3CCCc4ccccc43)o2)cc1	-1	17	1	1	5	1.8*
COC(=O)CCCCCCCC(=O)Nc1nnc(C(F)(F)F)s1	-1	8	6.1*	0	-2	-1
CCCCn1c(SCC(=O)NCCOC)nc2ccc(N3CCOCC3)cc2c1=O	-2	25	4.8*	0	-2	-1
C/C(=N\NC(=O)c1nn(C)cc1Br)c1ccncc1	1	3	7.6*	2	10	-1
NC(=O)c1c(NC(=O)Cn2nc(C(=O)O)c3ccccc3c2=O)sc2c1CCCC2	0	1	3	0	13*	-1
COc1ccc(NC(=O)c2nc[nH]c2C(=O)N[C@@H](C)c2ccccc2)cc1	-2	48*	-1	-1	2	-1
CCS(=O)(=O)N1CCN(C2CCC(C)CC2)CC1 (configuration not stated)	-1	-1	0	1	2	1.1*
Cn1cccc1C(=O)NCCc1ccccc1	4	-1	0	2	13*	0
O=C(Nc1nc2ccccc2n1CCN1CCCCC1)c1ccc(Cl)cc1	.	11	.	.	.	.
Cc1ccc2nc(-c3ccccc3)c(Cc3cccc(Cl)c3)n2c1	1	.	.	1	7	0
O=C(Nc1ccccc1)NC1(C(=O)NCc2ccco2)CCCCC1	-1	0	-1	0	0	-1
CCOc1ccccc1C(=O)NC(C)c1ccc2c(c1)OCO2 (configuration not stated)	-2	52*	-1	0	-3	-2
COc1ccccc1/C=C/C(=O)Nc1nc(N)n(-c2ccccc2)n1	2	78*	-1	0	-1	-1
CC1CC(c2ccccc2)=Nc2ccccc2N1 (configuration not stated)	5.7*	19	0	1	8	0
COC(=O)c1cc2c(s1)-c1ccccc1CC2	4	8	1	0	4	0
